The text below walks through data of PubChem BioAssay (NCI).

This is part of a sample that, as a whole, favours compounds with a hit. Of some 83,000 tested, about 20% had one in any assay.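 Activity criterion: percent growth below 10, measured after cells in 96-well plates were exposed to a single compound concentration for 48 hours.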 Values without a mark were called inactive. The source made the active and inactive calls.

Some test systems named below: SR leukemia; RPMI-8226 leukemia; OVCAR-8 ovarian; OVCAR-5 ovarian; OVCAR-4 ovarian; SK-OV-3 ovarian; IGROV1 ovarian; OVCAR-3 ovarian; HS 578T breast; NCI/ADR-RES ovarian; T-47D breast; BT-549 breast; MDA-MB-435 melanoma; SW-620 colon; MCF7 breast; HCT-116 colon; HCC-2998 colon; KM12 colon.
Assay in all cases: NCI-60 one-dose screen, 48 h (100 = growth as untreated, 0 = no growth, -100 = all killed)
What all share (details): 10 µM unless noted

Take `COCCCOc1cc(C[C@@H](C[C@H](N)[C@@H](O)C[C@H](C(=O)NCC(C)(C)C(N)=O)C(C)C)C(C)C)ccc1OC`: the growth in the test on SR leukemia was 103%; in the test on RPMI-8226 leukemia it was 111%; in the test with OVCAR-8 ovarian, 105%; in the test with OVCAR-5 ovarian it was 110%; in the test with OVCAR-4 ovarian, 101%; with SK-OV-3 ovarian it was 113%. The growth in the test with IGROV1 ovarian is 111%; in the test on OVCAR-3 ovarian, 116%; in the test on HS 578T breast it was 71.3%; in the test on NCI/ADR-RES ovarian, 103%; in the test with T-47D breast, 107%; in the test with BT-549 breast, 110%. The growth with MDA-MB-435 melanoma is 98.9%; in the test on SW-620 colon, 105%; with MCF7 breast, 95.1%; in the test with HCT-116 colon it was 101%; in the test on HCC-2998 colon it was 102%; in the test on KM12 colon it was 109%.
Regarding `CN1CCN(CCCOC(=O)c2c3c(n4ccccc24)C(=O)c2ncccc2C3=O)CC1`, the growth was -11.2% (active) in the test with SR leukemia; -0.22% (active) in the test with RPMI-8226 leukemia; 4.94% (active) in the test on OVCAR-8 ovarian; -4.35% (active) with OVCAR-5 ovarian; -11.6% (active) in the test on OVCAR-4 ovarian; -46.4% (active) in the test on SK-OV-3 ovarian. In addition, the growth is 4.12% (active) in the test on IGROV1 ovarian; 0.457% (active) with OVCAR-3 ovarian; -1.51% (active) with HS 578T breast; 2.37% (active) in the test on NCI/ADR-RES ovarian; 47.6% in the test on T-47D breast; 24.9% in the test on BT-549 breast. In addition, the growth in the test with MDA-MB-435 melanoma is -40.4% (active); with SW-620 colon it was -57.2% (active); in the test on MCF7 breast it was -45.9% (active); in the test with HCT-116 colon it was -29.5% (active); in the test with HCC-2998 colon, 29.9%; in the test on KM12 colon, 17.5%.
Consider `O=C(Nc1ccccc1O)c1ccccc1Nc1ccnc(C(F)(F)F)c1`, for which the growth in the test with SR leukemia is 76%; in the test on RPMI-8226 leukemia, 56.5%; in the test on OVCAR-8 ovarian, 100%; in the test with OVCAR-5 ovarian it was 99.9%; in the test on OVCAR-4 ovarian it was 95.8%; in the test with SK-OV-3 ovarian, 100%. Also, the growth was 79.5% in the test on IGROV1 ovarian; 97.6% in the test on OVCAR-3 ovarian; 96.4% with HS 578T breast; 90.7% in the test on NCI/ADR-RES ovarian; 88.4% with T-47D breast; 112% in the test with BT-549 breast. The growth in the test with MDA-MB-435 melanoma was 115%; with SW-620 colon, 102%; with MCF7 breast it was 83.4%; with HCT-116 colon, 84.2%; in the test on HCC-2998 colon, 107%; in the test on KM12 colon, 102%.
Consider `Cc1cc(N2CCN(C)CC2)nc(NCc2cc(Nc3ccnc4cc(Cl)ccc34)ccc2F)n1`, for which the growth is -32% (active) with SR leukemia; -29.6% (active) with RPMI-8226 leukemia; 6.32% (active) with OVCAR-8 ovarian; -3.76% (active) in the test with OVCAR-5 ovarian; 14.9% in the test with OVCAR-4 ovarian; 23% in the test on SK-OV-3 ovarian. Also, the growth is 10.4% in the test with IGROV1 ovarian; -46.8% (active) in the test on OVCAR-3 ovarian; 11% in the test with HS 578T breast; 18.7% in the test on NCI/ADR-RES ovarian; -56.1% (active) in the test with T-47D breast; 30.4% with BT-549 breast. In addition, the growth in the test with MDA-MB-435 melanoma was -43.6% (active); in the test with SW-620 colon, -18.6% (active); in the test with MCF7 breast, -9.33% (active); in the test with HCT-116 colon, -45.3% (active); in the test on HCC-2998 colon, -12.7% (active); in the test with KM12 colon it was 12.7%.
On to `Cn1cc(C(=O)c2nc(-c3c[nH]c4ccc(Br)cc34)no2)c2cc(Br)ccc21`, for which the growth in the test on SR leukemia is 6.41% (active); in the test with RPMI-8226 leukemia it was 86.6%; with OVCAR-8 ovarian it was 48.6%; in the test on OVCAR-5 ovarian it was 82.7%; in the test on OVCAR-4 ovarian, -0.341% (active); in the test on SK-OV-3 ovarian, 87.7%. The growth with IGROV1 ovarian is 69.5%; in the test with OVCAR-3 ovarian, 92.7%; in the test with HS 578T breast, 80.3%; in the test with NCI/ADR-RES ovarian, 56.1%; in the test with T-47D breast, 71.8%; in the test on BT-549 breast it was 79%. Also, the growth was 63.3% in the test with MDA-MB-435 melanoma; -2.17% (active) with SW-620 colon; 38.8% with MCF7 breast; 63.5% in the test with HCT-116 colon; 103% in the test on HCC-2998 colon; 55.2% in the test with KM12 colon.
Turning to `COc1ccc(Cl)cc1Nc1nc(C(F)(F)F)ccc1C(=O)N/N=C/c1ccccc1Cl`, the growth with SR leukemia was -15.1% (active); with RPMI-8226 leukemia, -56.6% (active); with OVCAR-8 ovarian, 11.2%; in the test with OVCAR-5 ovarian, 22%; with OVCAR-4 ovarian it was -18.3% (active); with SK-OV-3 ovarian, 11.7%. The growth in the test on IGROV1 ovarian was 4.17% (active); in the test with OVCAR-3 ovarian, 1.6% (active); in the test with HS 578T breast it was 9.51% (active); with NCI/ADR-RES ovarian, 0.235% (active); in the test on T-47D breast it was -22.5% (active); in the test on BT-549 breast, 13.3%. The growth in the test with MDA-MB-435 melanoma was 26.9%; in the test with SW-620 colon, 7.18% (active); in the test on MCF7 breast, -8.68% (active); in the test with HCT-116 colon, 14.2%; with HCC-2998 colon it was -11.2% (active); in the test with KM12 colon, 7.71% (active).
Take `O=C1Nc2ccccc2C2c3cccn3-c3ccccc3N12` (centres undefined): the growth in the test with SR leukemia was 49.5%; with RPMI-8226 leukemia it was 82.6%; with OVCAR-8 ovarian it was 86.9%; in the test with OVCAR-5 ovarian it was 96.6%; with OVCAR-4 ovarian, 84.2%; in the test with SK-OV-3 ovarian, 84.6%. In addition, the growth with IGROV1 ovarian was 74.1%; with OVCAR-3 ovarian, 74.1%; with HS 578T breast it was 78.3%; in the test with NCI/ADR-RES ovarian, 42.7%; in the test with T-47D breast, 76%; with BT-549 breast it was 82.7%. For the same compound, the growth in the test with MDA-MB-435 melanoma is 7.5% (active); in the test with SW-620 colon, 49.6%; with MCF7 breast, 60.1%; with HCT-116 colon, 78.2%; in the test with HCC-2998 colon, 77.2%; in the test on KM12 colon it was 62.3%.
As for `Oc1c(I)cc(-c2nc3ccccc3s2)cc1CN(Cc1ccccn1)Cc1ccccn1`, the growth in the test on SR leukemia is 6.31% (active); in the test on RPMI-8226 leukemia it was 15.2%; with OVCAR-8 ovarian, 10.9%; in the test with OVCAR-5 ovarian it was 49.7%; in the test on OVCAR-4 ovarian, 31.9%; in the test on SK-OV-3 ovarian, 18.5%. Moreover, the growth was 5.99% (active) with IGROV1 ovarian; 31.5% in the test with OVCAR-3 ovarian; 46.8% in the test with HS 578T breast; -2.29% (active) with NCI/ADR-RES ovarian; 17% with T-47D breast; 22% with BT-549 breast. The growth in the test with MDA-MB-435 melanoma is 33.3%; in the test with SW-620 colon it was 21.3%; in the test on MCF7 breast it was 13.7%; with HCT-116 colon, 16.1%; in the test with HCC-2998 colon it was 9.25% (active); in the test with KM12 colon, 28.4%.
